Test results published in PubChem BioAssay (EPA / NIEHS).
Records with an inconclusive call do not appear. More than one record can exist for a structure, and the calls need not agree. Active and inactive are the calls of the source. The calls were made as follows: active = hit-call score of the fitted dose curve at least 0.9, where 1 is the maximum; inconclusive = response in the unintended direction; inactive = score below 0.9.

target: Hepatocyte nuclear factor 4-alpha (Homo sapiens) (UniProt P41235); assay: ATG_HNF4a_TRANS: Attagene TRANS-FACTORIAL HepG2 Assay for human Hepatocyte Nuclear Factor 4 alpha (HNF4a) (AID 2282982); settings: HepG2 HNF4a transactivation reporter, mRNA readout
Description: ATG_TRANS is a cell-based, multiplexed-readout assay that uses HepG2, a human liver cell line, with measurements taken at 24 hours after chemical dosing in a 24-well plate.ATG_HNF4a_TRANS is one of 30 assay component(s) measured or calculated from the ATG_TRANS assay. It is designed to make measurements of mRNA induction, a form of inducible reporter, as detected with fluorescence intensity signals by Reverse transcription polymerase chain reaction (RT-PCR) and Capillary electrophoresis technology.Data from the assay component ATG_HNF4a_TRANS was analyzed into 1 assay endpoint. This assay endpoint, ATG_HNF4a_TRANS, was analyzed in the positive analysis fitting direction relative to DMSO as the negative control and baseline of activity. Using a type of inducible reporter, measures of mRNA for gain-of-signal activity can be used to understand the reporter gene at the transcription factor-level as they relate to the gene HNF4A. Furthermore, this assay endpoint can be referred to as a primary readout, because this assay has produced multiple assay endpoints where this one serves a reporter gene function. To generalize the intended target to other relatable targets, this assay endpoint is annotated to the nuclear receptor intended target family, where the subfamily is orphan.
Human liver HepG2 cells are transiently transfected with multiple reporter transcription units (MRTUs) in 6-well plates using FuGene 6 reagent (Roche; 3 ml FuGene/1 mg DNA). The MRTU constructs are regulated by a cis-regulating element (promoter). […] A major difference between the CIS and TRANS system is that in CIS activities of endogenous TFs are measured, whereas the TRANS assay evaluates changes in activities of exogenous, chimeric NR-Gal4 proteins. […] At the end of 24 hour incubation, total RNA was isolated using TriZol reagent (Invitrogen). The isolated RNA is then reverse-transcribed using oligo(dT) primer and Mo-MLV reverse transcriptase (Invitrogen) with DNAse I (Ambion) treatment for 30 min. The one-tenth of the produced cDNA was amplified by PCR using Taq DNA polymerase (Invitrogen) and two reporter sequence-specific primers. The PCR products were fluorescently labeled by primer extension with 6-arboxyfluorescein (6-FAM) 5'-labeled reporter sequence-specific primer (2 min at 95 C, 20 s at 68 C and 10 min at 72 C) and these products were digested with 5U of HpaI (New England Biolabs) for 2h at 37 C. The fragments were purified using Qiaquick PCR columns (Qiagen), analyzed on an ABI 3130xL genetic analyzer (Applied Biosystems) with peak positions identified by using a set of X-rhodamine (ROX)-labeled MapMarker1000 molecular weight standards (BioVentures). The raw capillary electrophoresis data was processed using Attagraph software (Attagene).

Hepatocyte nuclear factor 4-alpha (Homo sapiens), sequence (P41235 whole entry, looked up): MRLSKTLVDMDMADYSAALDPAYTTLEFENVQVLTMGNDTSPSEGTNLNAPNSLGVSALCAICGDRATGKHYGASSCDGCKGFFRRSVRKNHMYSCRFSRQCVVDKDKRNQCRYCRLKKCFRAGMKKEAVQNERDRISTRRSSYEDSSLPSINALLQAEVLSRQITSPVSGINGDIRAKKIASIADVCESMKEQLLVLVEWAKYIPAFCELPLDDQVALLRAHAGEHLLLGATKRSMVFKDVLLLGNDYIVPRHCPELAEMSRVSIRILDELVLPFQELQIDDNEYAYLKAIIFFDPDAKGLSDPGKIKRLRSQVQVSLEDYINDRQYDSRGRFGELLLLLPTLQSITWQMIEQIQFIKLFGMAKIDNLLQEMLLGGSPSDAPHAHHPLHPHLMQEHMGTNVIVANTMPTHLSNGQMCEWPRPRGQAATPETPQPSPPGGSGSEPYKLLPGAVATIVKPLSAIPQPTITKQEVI

Row | SMILES | outcome | AC50
1 | CC[N+](CC)(CC)Cc1ccccc1 | inactive | 
2 | Oc1c(Cl)cc(Cl)cc1Sc1cc(Cl)cc(Cl)c1O | inactive | 
3 | C=Cc1ccc(O)c(OC)c1 | inactive | 
4 | CCC1CO1 (stereo not given) | inactive | 
5 | C/C=C/C(=O)C1=C(C)CCCC1(C)C |  | 159 µM (active)
6 | O=C(c1cc(O)c(O)c(O)c1)c1ccc(O)c(O)c1O | inactive | 
7 | OCCN1CN(CCO)CN(CCO)C1 | inactive | 
8 | COC(O)c1ccccc1 (stereo not given) | inactive | 
9 | Clc1ccc2c(Cl)ccnc2c1 | inactive | 
10 | O=C1c2ccc(O)c(O)c2C(=O)c2c(O)ccc(O)c21 | inactive | 
11 | CC1CNCC(C)O1 (stereo not given) | inactive | 
12 | O=C1C=CC(=O)N1c1cccc(N2C(=O)C=CC2=O)c1 | inactive | 
13 | CCCCCCc1ccc(N)cc1 | inactive | 
14 | CCCCCCCCCCCCCC[n+]1ccccc1 |  | 100 µM (active)
15 | COC1=CC(=O)C[C@@H](C)[C@]12Oc1c(Cl)c(OC)cc(OC)c1C2=O | inactive | 
16 | Cc1cccc2c1ccc1ccccc12 | inactive | 
17 | O=S(=O)(O)C(F)(F)C(F)(F)C(F)(F)C(F)(F)C(F)(F)C(F)(F)C(F)(F)C(F)(F)C(F)(F)C(F)(F)F | inactive | 
18 | O=S(=O)(O)c1ccccc1 | inactive | 
19 | CCCCN(C)C | inactive | 
20 | O=P(O)(O)CCC(F)(F)C(F)(F)C(F)(F)C(F)(F)C(F)(F)C(F)(F)F | inactive | 

Row | SMILES | outcome | AC50
21 | CCCCCC(C)OC(=O)COc1ccc(Cl)c2cccnc12 (stereo not given) | inactive | 
22 | CC(C)C=O | inactive | 
23 | CC1CCC(C(=O)O)CC1 (stereo not given) | inactive | 
24 | O=C(NO)c1ccccc1 | inactive | 
25 | CCc1cccc(CC)c1N(COC)C(=O)CS(=O)(=O)O | inactive | 
26 | O=C(O)C(F)(F)OC(F)(F)C(F)(F)OC(F)(F)C(F)(F)OC(F)(F)C(F)(F)C(F)(F)C(F)(F)F | inactive | 84.7 µM (active)
27 | O=S(=O)(O)c1ccc2cc(O)ccc2c1 | inactive | 
28 | CCCCCCCCCCCCOC(=O)c1cc(O)c(O)c(O)c1 | inactive | 
29 | CCOC(C)=O | inactive | 
30 | COc1ccccc1NC(=O)c1cc2ccccc2cc1O | inactive | 
31 | CCOC=C(C(=O)OCC)C(=O)OCC | inactive | 
32 | COc1cc(OC)nc(NC(=O)NS(=O)(=O)Nc2ccccc2C(=O)N(C)C)n1 | inactive | 
33 | CC(C)(C)c1ccc(O)c(O)c1 | inactive | 
34 | NS(=O)(=O)O | inactive | 
35 | O=C(Nc1cccc([N+](=O)[O-])c1)c1cc2ccccc2cc1O | inactive | 
36 | C[N+](C)(CCCNS(=O)(=O)CCC(F)(F)C(F)(F)C(F)(F)C(F)(F)C(F)(F)C(F)(F)F)CC(=O)[O-] | inactive | 
37 | OCC(F)(F)C(F)(F)C(F)(F)C(F)(F)C(F)(F)C(F)(F)C(F)(F)C(F)(F)C(F)(F)C(F)(F)C(F)(F)F | inactive | 
38 | CCCCCCCCCCCC[N+](C)(C)Cc1ccccc1 | inactive | 
39 | O=C(O)C(=O)O | inactive | 
